The panel holds about 79,000 compounds, 15% with a hit somewhere; the sample as a whole holds those more often. Values without a mark were called inactive. The source made the active and inactive calls. No stated cut-off is given here; in the data, active means growth inhibition above about 70%; inactive means the rest.

Data on 9 compounds can be found in PubChem BioAssay (NCI).

Experiment [1] in a line: NCI Yeast Anticancer Drug Screen. Data for the rad50 strain (AID 155).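 Further: 0% = growth of vehicle-only cultures of the same strain.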 Conditions: S. cerevisiae rad50 strain growth inhibition, hits give high values. The essentials:
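Readout: growth inhibition relative to vehicle-treated cultures. Compound exposure was carried out in a genetically defined yeast strain deficient in DNA damage repair.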

Experiment [2] is described as follows: NCI Yeast Anticancer Drug Screen. Data for the mec2-1 strain (AID 157). Conditions: S. cerevisiae mec2-1 strain, hits give high values. The essentials: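 Each compound was tested on mec2-1 yeast, a strain altered in DNA damage repair or cell cycle control. Growth inhibition is reported relative to vehicle.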
A short description of experiment [3]: NCI Yeast Anticancer Drug Screen. Data for the sgs1 mgt1 strain (AID 161).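 Further: 0% = growth of cultures given vehicle only.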 Conditions: S. cerevisiae sgs1 mgt1 strain, hits give high values. The procedure, abridged:
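Test agents were incubated with a DNA-repair-mutant yeast strain. Growth was then read and compared against vehicle-treated controls.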

Experiment [4] is described as follows: NCI Yeast Anticancer Drug Screen. Data for the cln2 rad14 strain (AID 165).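 Further: 0% = growth equal to vehicle treated cultures.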 Conditions: S. cerevisiae cln2 rad14 strain, hits give high values. The essentials:
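Test compounds were added to cln2 rad14 yeast cultures; inhibition of growth was then determined by comparison with vehicle treatment.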

The nature of experiment [5]: NCI Yeast Anticancer Drug Screen. Data for the bub3 strain (AID 167). To be noted: S. cerevisiae bub3 mutant strain, hits give high values. The essentials:
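Readout: yeast growth inhibition, expressed relative to vehicle-only wells. The test organism is a mutant strain from a panel with lesions in DNA repair or checkpoint genes.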

The nature of experiment [6]: NCI Yeast Anticancer Drug Screen. Data for the mlh1 rad18 strain (AID 175). To be noted: S. cerevisiae mlh1 rad18 strain growth inhibition, hits give high values. The procedure, abridged:
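Inhibition values reflect reduced growth of mutant yeast versus vehicle-treated controls following compound exposure; the mutations affect DNA damage repair.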

Setting [7] is: at 5.0 µM (retest, dose inferred, filed as 0.5).
The mark [8] stands for this setting: at 50.0 µM (retest, dose inferred, filed as 5.0).

For the compound `CCCCCCCCCCCCNC(=O)C[n+]1cccc(C(=O)Nc2ccccc2)c1`, the growth inhibition in experiment [1] (setting [7]) is 99% (active); in experiment [1] (setting [8]), 97% (active); in experiment [1] (at 50.0 µM), 98.8% (active); in experiment [2] (setting [7]) it was 100% (active); in experiment [2] (setting [8]) it was 99% (active); in experiment [2] (at 50.0 µM) it was 98.8% (active). The growth inhibition in experiment [3] (setting [7]) was 99% (active); in experiment [3] (setting [8]), 98% (active); in experiment [3] (at 50.0 µM) it was 99.5% (active); in experiment [4] (setting [7]), 99% (active); in experiment [4] (setting [8]), 98% (active); in experiment [4] (at 50.0 µM) it was 98.6% (active). The growth inhibition in experiment [5] (setting [7]) was 99% (active); in experiment [5] (setting [8]), 98% (active); in experiment [5] (at 50.0 µM) it was 98.2% (active); in experiment [6] (setting [7]), 99% (active); in experiment [6] (setting [8]) it was 98% (active); in experiment [6] (at 50.0 µM), 98.2% (active).
For the compound `CNS(=O)(=O)c1ccccc1C=C(c1ccccc1)c1ccccc1`, the growth inhibition in experiment [1] (setting [7]) is 2%; in experiment [1] (setting [8]), 90% (active); in experiment [1] (at 50.0 µM) it was 93.1% (active); in experiment [2] (setting [7]) it was -12%; in experiment [2] (setting [8]), 93% (active); in experiment [2] (at 50.0 µM), 86.2% (active). The growth inhibition in experiment [3] (setting [7]) is 4%; in experiment [3] (setting [8]), 93% (active); in experiment [3] (at 50.0 µM) it was 94% (active); in experiment [4] (setting [7]) it was 2%; in experiment [4] (setting [8]) it was 89% (active); in experiment [4] (at 50.0 µM), 65.8%. Further, the growth inhibition in experiment [5] (setting [7]) was -11%; in experiment [5] (setting [8]), 92% (active); in experiment [5] (at 50.0 µM) it was 81.8% (active); in experiment [6] (setting [7]), -2%; in experiment [6] (setting [8]) it was 91% (active); in experiment [6] (at 50.0 µM) it was 94.1% (active).
For `O=C1Nc2c(ccc(Cl)c2I)C1=O`, the growth inhibition in experiment [1] (setting [7]) is -28%; in experiment [1] (setting [8]), 97% (active); in experiment [1] (at 50.0 µM), 92.2% (active); in experiment [2] (setting [7]), -3%; in experiment [2] (setting [8]), 99% (active); in experiment [2] (at 50.0 µM) it was 94.3% (active). The growth inhibition was -13% in experiment [3] (setting [7]); 70% (active) in experiment [3] (setting [8]); 92.3% (active) in experiment [3] (at 50.0 µM); 9% in experiment [4] (setting [7]); 98% (active) in experiment [4] (setting [8]); 91.2% (active) in experiment [4] (at 50.0 µM). Moreover, the growth inhibition in experiment [5] (setting [7]) is -5%; in experiment [5] (setting [8]), 98% (active); in experiment [5] (at 50.0 µM), 91.6% (active); in experiment [6] (setting [7]), -27%; in experiment [6] (setting [8]), 99% (active); in experiment [6] (at 50.0 µM) it was 91.7% (active).
Take `O=P(O)(O)Oc1c(O)c2ccccc2c2ccccc12`: the growth inhibition is 14% in experiment [1] (setting [7]); 73% (active) in experiment [1] (setting [8]); 91.4% (active) in experiment [1] (at 50.0 µM); 22% in experiment [2] (setting [7]); 95% (active) in experiment [2] (setting [8]); 94.8% (active) in experiment [2] (at 50.0 µM). In addition, the growth inhibition is 17% in experiment [3] (setting [7]); 85% (active) in experiment [3] (setting [8]); 97.5% (active) in experiment [3] (at 50.0 µM); 5% in experiment [4] (setting [7]); 97% (active) in experiment [4] (setting [8]); 97% (active) in experiment [4] (at 50.0 µM). Moreover, the growth inhibition in experiment [5] (setting [7]) was 25%; in experiment [5] (setting [8]), 92% (active); in experiment [5] (at 50.0 µM), 99.6% (active); in experiment [6] (setting [7]), 17%; in experiment [6] (setting [8]), 94% (active); in experiment [6] (at 50.0 µM), 99.3% (active).
Take `Nc1nnc(CCC(=O)Nc2ccccc2Cl)o1`: the growth inhibition in experiment [1] (setting [7]) is -2%; in experiment [1] (setting [8]), -5%; in experiment [1] (at 50.0 µM) it was -1.3%; in experiment [2] (setting [7]) it was 0%; in experiment [2] (setting [8]), 4%; in experiment [2] (at 50.0 µM) it was 79.5% (active). Further, the growth inhibition is -6% in experiment [3] (setting [7]); -2% in experiment [3] (setting [8]); 98.5% (active) in experiment [3] (at 50.0 µM); 7% in experiment [4] (setting [7]); 9% in experiment [4] (setting [8]); 98.2% (active) in experiment [4] (at 50.0 µM). Also, the growth inhibition was 1% in experiment [5] (setting [7]); 2% in experiment [5] (setting [8]); 98.8% (active) in experiment [5] (at 50.0 µM); -5% in experiment [6] (setting [7]); 2% in experiment [6] (setting [8]); 98.5% (active) in experiment [6] (at 50.0 µM).
`Cc1ccc(NC2=CC(=O)C(NO)c3ccccc32)cc1` (configuration not stated): the growth inhibition was 14% in experiment [1] (setting [7]); 66% in experiment [1] (setting [8]); 38.6% in experiment [1] (at 50.0 µM); 19% in experiment [2] (setting [7]); 66% in experiment [2] (setting [8]); 20.6% in experiment [2] (at 50.0 µM). The growth inhibition in experiment [3] (setting [7]) was 16%; in experiment [3] (setting [8]) it was 68%; in experiment [3] (at 50.0 µM), 35.6%; in experiment [4] (setting [7]), 10%; in experiment [4] (setting [8]) it was 40%; in experiment [4] (at 50.0 µM), 44.5%. In addition, the growth inhibition is 21% in experiment [5] (setting [7]); 83% (active) in experiment [5] (setting [8]); 21.9% in experiment [5] (at 50.0 µM); 13% in experiment [6] (setting [7]); 79% (active) in experiment [6] (setting [8]); 60.5% in experiment [6] (at 50.0 µM).
On to `C=CCN1/C(=C\C=C\c2ccc3cc(C)ccc3[n+]2CC=C)C=Cc2cc(C)ccc21`, for which the growth inhibition in experiment [1] (setting [7]) is 58%; in experiment [1] (setting [8]) it was 97% (active); in experiment [1] (at 50.0 µM), 90.5% (active); in experiment [2] (setting [7]), 63%; in experiment [2] (setting [8]), 99% (active); in experiment [2] (at 50.0 µM), 91.1% (active). In addition, the growth inhibition was 90% (active) in experiment [3] (setting [7]); 98% (active) in experiment [3] (setting [8]); 92.6% (active) in experiment [3] (at 50.0 µM); 78% (active) in experiment [4] (setting [7]); 98% (active) in experiment [4] (setting [8]); 91.9% (active) in experiment [4] (at 50.0 µM). The growth inhibition in experiment [5] (setting [7]) is 83% (active); in experiment [5] (setting [8]) it was 98% (active); in experiment [5] (at 50.0 µM), 91% (active); in experiment [6] (setting [7]) it was 79% (active); in experiment [6] (setting [8]) it was 98% (active); in experiment [6] (at 50.0 µM), 89.2% (active).
For `CC(C)OC(=S)SSSC(=S)OC(C)C`, the growth inhibition was 6% in experiment [1] (setting [7]); 99% (active) in experiment [1] (setting [8]); 99.5% (active) in experiment [1] (at 50.0 µM); 13% in experiment [2] (setting [7]); 99% (active) in experiment [2] (setting [8]); 99.5% (active) in experiment [2] (at 50.0 µM). In addition, the growth inhibition in experiment [3] (setting [7]) is 9%; in experiment [3] (setting [8]), 98% (active); in experiment [3] (at 50.0 µM) it was 99.7% (active); in experiment [4] (setting [7]) it was 0%; in experiment [4] (setting [8]) it was 97% (active); in experiment [4] (at 50.0 µM) it was 68.2%. Also, the growth inhibition was 6% in experiment [5] (setting [7]); 99% (active) in experiment [5] (setting [8]); 99.7% (active) in experiment [5] (at 50.0 µM); 9% in experiment [6] (setting [7]); 98% (active) in experiment [6] (setting [8]); 95.5% (active) in experiment [6] (at 50.0 µM).
For the compound `CC(C)NC(=O)OCCS(=O)c1c(Cl)c(Cl)nn1C` (configuration not stated), the growth inhibition in experiment [1] (setting [7]) was -15%; in experiment [1] (setting [8]), 62%; in experiment [1] (at 50.0 µM), 98.8% (active); in experiment [2] (setting [7]) it was 11%; in experiment [2] (setting [8]), 37%; in experiment [2] (at 50.0 µM) it was 99.2% (active). In addition, the growth inhibition in experiment [3] (setting [7]) was -5%; in experiment [3] (setting [8]) it was 53%; in experiment [3] (at 50.0 µM), 42.4%; in experiment [4] (setting [7]), 1%; in experiment [4] (setting [8]), 20%; in experiment [4] (at 50.0 µM) it was 97.7% (active). In addition, the growth inhibition is -4% in experiment [5] (setting [7]); 75% (active) in experiment [5] (setting [8]); 97% (active) in experiment [5] (at 50.0 µM); -7% in experiment [6] (setting [7]); 56% in experiment [6] (setting [8]); 99% (active) in experiment [6] (at 50.0 µM).
